Test [1] has as its system Proto-oncogene tyrosine-protein kinase receptor Ret (Homo sapiens), P07949 [Y791F]. The settings on record: at 1 µM.
For test [2], the target named is Macrophage-stimulating protein receptor (Homo sapiens) (UniProt Q04912). The settings on record: at 0.1 µM.
For test [3] the target is unchanged. The settings on record: at 1 µM.
The target of test [4] is Proto-oncogene tyrosine-protein kinase ROS (Homo sapiens) (UniProt P08922). The following applies: at 0.1 µM.
Test [5] has the same target. The following applies: at 1 µM.
Test [6] has as its target Proto-oncogene tyrosine-protein kinase Src (Homo sapiens) (UniProt P12931). The following applies: at 0.1 µM.
For test [7] the target is unchanged. The following applies: at 1 µM.
Test [8] concerns the target Tyrosine-protein kinase Srms (Homo sapiens) (UniProt Q9H3Y6). The following applies: at 0.1 µM.
Test [9] shares this target. The following applies: at 1 µM.
Test [10] concerns the target Tyrosine-protein kinase SYK (Homo sapiens) (UniProt P43405). The settings on record: at 0.1 µM.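 Also: reported percentages are mean inhibition values for SYK.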

The inhibition is the drop in the measured response relative to a control, in per cent.

Proto-oncogene tyrosine-protein kinase receptor Ret (Homo sapiens), P07949 [Y791F], sequence (P07949 whole entry Y791F): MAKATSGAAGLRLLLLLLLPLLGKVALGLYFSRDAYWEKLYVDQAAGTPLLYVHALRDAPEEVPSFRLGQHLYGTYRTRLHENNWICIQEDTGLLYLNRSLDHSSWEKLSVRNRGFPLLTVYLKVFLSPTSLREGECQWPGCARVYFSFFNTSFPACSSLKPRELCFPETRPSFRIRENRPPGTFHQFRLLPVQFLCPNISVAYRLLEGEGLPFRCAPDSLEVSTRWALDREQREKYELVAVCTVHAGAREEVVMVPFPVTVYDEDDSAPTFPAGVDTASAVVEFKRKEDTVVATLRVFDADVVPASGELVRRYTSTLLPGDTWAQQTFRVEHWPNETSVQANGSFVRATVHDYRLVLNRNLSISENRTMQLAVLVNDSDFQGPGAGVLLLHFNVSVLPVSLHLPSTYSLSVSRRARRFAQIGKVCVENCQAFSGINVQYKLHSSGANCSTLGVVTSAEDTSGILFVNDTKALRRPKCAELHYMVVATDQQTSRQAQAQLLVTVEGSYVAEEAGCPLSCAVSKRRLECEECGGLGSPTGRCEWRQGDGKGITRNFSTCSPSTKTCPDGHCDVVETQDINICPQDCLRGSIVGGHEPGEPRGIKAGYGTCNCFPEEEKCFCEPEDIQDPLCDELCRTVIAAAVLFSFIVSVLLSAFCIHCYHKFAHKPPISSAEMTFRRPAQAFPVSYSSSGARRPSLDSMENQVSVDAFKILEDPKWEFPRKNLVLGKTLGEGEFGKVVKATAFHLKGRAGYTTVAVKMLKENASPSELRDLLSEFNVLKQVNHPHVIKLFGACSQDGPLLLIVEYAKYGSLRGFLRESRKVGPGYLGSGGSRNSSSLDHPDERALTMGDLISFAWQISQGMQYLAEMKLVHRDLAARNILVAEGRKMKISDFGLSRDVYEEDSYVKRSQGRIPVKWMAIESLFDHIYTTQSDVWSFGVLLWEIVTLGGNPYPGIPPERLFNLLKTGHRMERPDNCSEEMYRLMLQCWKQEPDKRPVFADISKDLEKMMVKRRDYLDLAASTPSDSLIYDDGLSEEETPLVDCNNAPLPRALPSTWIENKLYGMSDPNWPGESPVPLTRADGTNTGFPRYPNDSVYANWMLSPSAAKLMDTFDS
Tyrosine-protein kinase Srms (Homo sapiens), sequence (Q9H3Y6 whole entry): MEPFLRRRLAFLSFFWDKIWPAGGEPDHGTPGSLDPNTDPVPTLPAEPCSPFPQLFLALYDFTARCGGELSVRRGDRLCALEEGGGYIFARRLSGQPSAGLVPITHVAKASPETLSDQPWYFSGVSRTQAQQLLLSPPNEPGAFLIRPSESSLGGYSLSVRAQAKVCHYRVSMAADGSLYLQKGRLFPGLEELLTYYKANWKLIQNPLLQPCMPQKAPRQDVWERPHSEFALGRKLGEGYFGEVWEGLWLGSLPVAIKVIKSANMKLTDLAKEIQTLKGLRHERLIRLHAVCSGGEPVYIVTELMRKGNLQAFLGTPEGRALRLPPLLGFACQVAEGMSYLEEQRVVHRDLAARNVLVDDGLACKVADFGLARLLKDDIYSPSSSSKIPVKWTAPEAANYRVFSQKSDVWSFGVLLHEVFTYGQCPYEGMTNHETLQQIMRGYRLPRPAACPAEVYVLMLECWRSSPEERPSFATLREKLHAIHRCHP
Proto-oncogene tyrosine-protein kinase Src (Homo sapiens), sequence (P12931 2-536 limits assumed): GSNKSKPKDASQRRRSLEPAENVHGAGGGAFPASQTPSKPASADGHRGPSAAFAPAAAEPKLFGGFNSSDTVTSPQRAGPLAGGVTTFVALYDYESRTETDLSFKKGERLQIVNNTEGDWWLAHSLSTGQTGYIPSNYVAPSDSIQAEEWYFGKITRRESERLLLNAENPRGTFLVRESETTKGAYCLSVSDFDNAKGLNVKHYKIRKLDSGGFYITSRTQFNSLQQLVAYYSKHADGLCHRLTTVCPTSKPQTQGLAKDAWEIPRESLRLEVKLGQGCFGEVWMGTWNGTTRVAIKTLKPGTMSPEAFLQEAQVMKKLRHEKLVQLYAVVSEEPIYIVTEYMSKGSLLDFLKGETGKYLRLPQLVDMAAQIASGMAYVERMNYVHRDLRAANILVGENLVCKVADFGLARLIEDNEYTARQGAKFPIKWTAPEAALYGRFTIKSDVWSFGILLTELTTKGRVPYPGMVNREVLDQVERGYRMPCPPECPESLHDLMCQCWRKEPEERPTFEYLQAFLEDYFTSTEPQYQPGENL
Macrophage-stimulating protein receptor (Homo sapiens), sequence (Q04912 25-304 limits assumed): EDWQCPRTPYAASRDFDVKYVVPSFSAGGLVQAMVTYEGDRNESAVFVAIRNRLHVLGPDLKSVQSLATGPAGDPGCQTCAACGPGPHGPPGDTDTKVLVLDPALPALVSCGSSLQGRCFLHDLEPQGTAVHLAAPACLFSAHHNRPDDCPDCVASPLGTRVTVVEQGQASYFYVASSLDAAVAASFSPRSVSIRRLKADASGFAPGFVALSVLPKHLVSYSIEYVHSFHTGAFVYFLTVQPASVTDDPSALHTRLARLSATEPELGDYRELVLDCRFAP
Macrophage-stimulating protein receptor (Homo sapiens), sequence (Q04912 310-1400 limits assumed): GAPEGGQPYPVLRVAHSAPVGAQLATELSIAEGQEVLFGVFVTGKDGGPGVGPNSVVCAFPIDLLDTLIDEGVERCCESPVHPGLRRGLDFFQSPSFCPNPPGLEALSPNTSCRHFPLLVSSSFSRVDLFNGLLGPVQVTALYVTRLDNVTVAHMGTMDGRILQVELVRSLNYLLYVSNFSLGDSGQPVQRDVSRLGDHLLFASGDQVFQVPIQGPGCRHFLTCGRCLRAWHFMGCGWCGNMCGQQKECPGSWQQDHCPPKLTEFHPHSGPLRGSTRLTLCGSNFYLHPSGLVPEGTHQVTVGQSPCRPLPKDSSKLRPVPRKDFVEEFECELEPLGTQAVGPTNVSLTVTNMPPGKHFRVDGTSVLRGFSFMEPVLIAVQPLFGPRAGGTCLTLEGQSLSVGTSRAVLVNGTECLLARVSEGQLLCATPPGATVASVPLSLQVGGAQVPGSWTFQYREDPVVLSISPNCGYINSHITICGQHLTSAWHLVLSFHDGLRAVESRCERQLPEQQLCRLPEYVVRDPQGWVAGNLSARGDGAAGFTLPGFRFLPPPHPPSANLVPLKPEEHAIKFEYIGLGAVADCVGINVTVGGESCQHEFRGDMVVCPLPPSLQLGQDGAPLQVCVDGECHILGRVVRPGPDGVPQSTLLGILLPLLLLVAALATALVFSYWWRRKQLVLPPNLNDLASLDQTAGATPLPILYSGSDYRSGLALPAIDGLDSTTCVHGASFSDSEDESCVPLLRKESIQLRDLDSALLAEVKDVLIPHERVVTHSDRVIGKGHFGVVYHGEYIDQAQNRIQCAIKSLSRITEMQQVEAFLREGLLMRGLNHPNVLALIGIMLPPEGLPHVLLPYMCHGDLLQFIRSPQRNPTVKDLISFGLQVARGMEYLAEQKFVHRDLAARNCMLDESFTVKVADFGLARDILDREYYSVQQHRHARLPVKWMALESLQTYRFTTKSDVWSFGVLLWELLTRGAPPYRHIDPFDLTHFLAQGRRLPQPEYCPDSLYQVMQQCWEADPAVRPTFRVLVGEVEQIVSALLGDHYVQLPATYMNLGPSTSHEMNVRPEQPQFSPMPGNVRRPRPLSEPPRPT

For `Cc1ccc(C(=O)NC2CCC2)cc1-c1ccc(C(=O)NCC2CC2)cc1`, the inhibition in [1] amounted to 2.67%; in [2], 5.75%; in [3] it was 4.87%; in [4], 3.25%; in test [5] it was 2.72%; in [6] it was 1.78%. The inhibition in [7] was 4.45%; in test [8], -2.12%; in test [9] it was -0.59%; in [10], -0.95%.
On to `Cc1ccc(C(=O)NC(C)C)cc1-c1ccc(C(=O)NCC2CC2)cc1`, for which the inhibition in test [1] was -0.37%; in [2], -4.49%; in test [3] it was 0.06%; in test [4], -1.39%; in test [5] it was 0.55%; in test [6] it was -4.72%. The inhibition was -6.71% in test [7], -2.42% in test [8], 2.24% in [9] and -0.72% in test [10].
As for `O=C1Nc2ccc(I)cc2C1=Cc1cc(Br)c(O)c(Br)c1`, the inhibition in test [1] came out at 5.79%; in [2], 8.18%; in test [3], 13.2%; in [4], 6.23%; in test [5], 8.1%; in test [6], 8.18%. In addition, the inhibition in [7] is 14.2%; in test [8], 2.19%; in test [9], 27.2%; in test [10] it was 1.97%.
`Fc1ccc(-c2ncn(C3CCNCC3)c2-c2ccnc(Oc3ccc4c(c3)OCO4)n2)cc1`: the inhibition amounted to 12.8% in [1]; 3.59% in test [2]; 4.19% in test [3]; 4.93% in test [4]; 8.59% in test [5]; 7.77% in test [6]. Also, the inhibition is 8.43% in test [7], -2.94% in [8], -4.12% in [9] and -0.62% in test [10].
Turning to `CCc1ccc(Oc2nccc(-c3c(-c4ccc(F)cc4)ncn3C3CCNCC3)n2)cc1`, the inhibition in [1] was found to be 8.79%; in [2] it was 3.67%; in test [3], 2.97%; in test [4], 6.34%; in test [5], 6.93%; in test [6] it was 10.2%. The inhibition in test [7] was 10%; in [8] it was -0.71%; in test [9], -0.39%; in test [10] it was 0.89%.
Regarding `c1ccc(Oc2ccc(Nc3ncc(-c4ccccc4)o3)cc2)cc1`, the inhibition in [1] is 6.74%; in [2] it was 4.82%; in [3], 2.2%; in test [4] it was 4.48%; in test [5] it was 5.71%; in [6], -4.51%. Also, the inhibition in test [7] is 3.93%; in test [8] it was 0.57%; in [9], 1.29%; in [10], -7.24%.
For `Fc1ccc(-c2ncn(CCCN3CCOCC3)c2-c2ccncc2)cc1`, the inhibition in test [1] was 7.08%; in [2] it was -2.7%; in [3], 0.97%; in [4] it was 2.12%; in test [5], 4.63%; in [6] it was 3.31%. In addition, the inhibition in test [7] is 1.01%; in test [8], -3.46%; in test [9] it was -3.16%; in test [10] it was 2.97%.
For the compound `COC(=O)Nc1nc2ccc(Sc3ccc(NC(=O)Nc4cc(C(F)(F)F)ccc4F)cc3)cc2[nH]1`, the inhibition in test [1] was 73.9%; in test [2] it was -5.81%; in test [3], -0.55%; in [4], -2.6%; in test [5], 0.19%; in test [6] it was 17.4%. Also, the inhibition in test [7] was 12.5%; in test [8], 1.2%; in test [9] it was -0.15%; in test [10] it was 0.25%.
Take `O=C(Nc1n[nH]c2cc(-c3cc(F)ccc3F)ccc12)C1CC1`: the inhibition in test [1] is 11.5%; in [2] it was 4.71%; in [3] it was 1.65%; in test [4] it was 5.51%; in test [5], 5.37%; in [6], -1.08%. The inhibition in test [7] is 8.62%; in test [8], -0.64%; in test [9], -2.57%; in [10] it was -7.24%.
On to `COc1cc(Nc2ncc(-c3ccccc3)o2)cc(OC)c1OC`, for which the inhibition in test [1] was 16.2%; in [2], -0.55%; in test [3], 3.47%; in [4], 2.53%; in test [5], 15.8%; in test [6], 19.7%. In addition, the inhibition in test [7] was 72.4%; in test [8], -1.26%; in test [9], 3.83%; in test [10], -0.67%.
Regarding `CCC(=O)Nc1ccc(C)c(-c2ccc(C(=O)NCC3CC3)cc2)c1`, the inhibition came to 6.48% in test [1]; 9.18% in test [2]; 7.8% in test [3]; 3.11% in test [5]; 6.28% in [6]; 6.57% in test [7]. Also, the figures for the inhibition in [8], in test [9] and in [10] were -0.92%, -1.83% and 3.61%, respectively.
Regarding `C/C(Nc1ccc(S(N)(=O)=O)cc1)=C1/C(=O)Nc2ccccc21`, the inhibition in test [1] is 40.3%; in test [2], 5.82%; in test [3], 4%; in test [4], 3.08%; in test [5], 8.7%; in [6] it was -2.31%. Besides, the inhibition was 0.81% in test [7], 1.16% in test [8], 4.16% in [9] and -1.12% in test [10].
Regarding `C#Cc1cccc(Nc2ncnc3ccc(OCCCCNCCS(C)(=O)=O)cc23)c1`, the inhibition in test [1] came to 31.3%; in [2], 1.53%; in test [3] it was 7.33%; in test [4] it was 3.71%; in test [5], 8.09%; in test [6], 1.2%. Moreover, the inhibition is 17.9% in test [7], 0.83% in test [8], 5.07% in test [9] and -6.78% in test [10].
For the compound `CN(C)CCCNc1nccc(-c2c(-c3ccc(F)cc3)nn3cc(C(F)(F)F)ccc23)n1`, the inhibition in test [1] was determined as 13.2%; in test [2] it was 3.96%; in [3], 5.64%; in test [4] it was 3.75%; in [5] it was 7.77%; in test [6], 16.6%. Besides, the inhibition was 9.03% in [7], 0.42% in test [8], 0.14% in test [9] and -3.32% in [10].
For the compound `N#Cc1ccc(Oc2nccc(-c3c(-c4ccc(F)cc4)ncn3C3CCNCC3)n2)cc1`, the inhibition was determined as 9.04% in [1]; 5.63% in test [2]; 4.9% in [3]; 5% in test [4]; 7.93% in test [5]; 7.01% in [6]. The inhibition is 6.12% in test [7], -3.21% in [8], -3.22% in [9] and -0.77% in test [10].
As to `COc1ccc2cc(-c3c(-c4ccncc4)nc(-c4ccc(S(C)(=O)=O)cc4C)n3C)ccc2c1`, the inhibition in test [1] is 26.6%; in test [2], 0.23%; in test [3], -0.19%; in [4], 6.07%; in test [5], 8.9%; in [6] it was 3.38%. Further, the inhibition in test [7] is 11.2%; in [8] it was 1.11%; in test [9], 5.61%; in test [10] it was 0.01%.
In the case of `C[C@@H](Oc1cc(-n2cnc3ccc(OC4CCN(C)CC4)cc32)sc1C(N)=O)c1ccccc1Cl`, the inhibition turned out to be 22% in [1]; 0.07% in [2]; 9.84% in test [3]; 8.31% in test [4]; 15.5% in test [5]; 10.3% in test [6]. For the same compound, the inhibition is 18.7% in test [7], -0.74% in test [8], -2.64% in test [9] and -0.76% in test [10].

Source of the values: ChEMBL document CHEMBL1961873, “Compounds: GSK PKIS; Assays: Nanosyn kinase panel” (2012).
